Test results reported in PubChem BioAssay (NCATS).
Inconclusive results are not listed. Calls of active or inactive are those of the source. The call rests on the fitted dose curve; in most records, active means well fitted inhibition curve with a large enough effect; inconclusive means small, poorly fitted or top-dose-only effect; inactive means flat fitted curve, though single readings scatter.

target: Calcium and integrin-binding protein 1 (Homo sapiens) (UniProt Q99828); assay: Primary qHTS for Identification of Calcium Integrin Binding Protein 1 (CIB1) Competitor (AID 1508620); conditions: CIB1-GST / FITC-alphaIIb peptide fluorescence polarization; series mostly up to 114 µM; activity change, negative = inhibition: at the top concentration; further: top concentration of the series differs between compounds
Procedure, shortened: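 Fluorescence polarization competition: GST-tagged CIB1 (1 uM final) preincubated with compound 15 min at room temperature, then FITC-labelled alphaIIb peptide (100 nM final) added. After 15 min at room temperature, polarization read at Ex 480/Em 540.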
On the % scale 0 is the no-effect control and ±100 the full control effect.

Calcium and integrin-binding protein 1 (Homo sapiens), sequence (Q99828 whole entry, looked up): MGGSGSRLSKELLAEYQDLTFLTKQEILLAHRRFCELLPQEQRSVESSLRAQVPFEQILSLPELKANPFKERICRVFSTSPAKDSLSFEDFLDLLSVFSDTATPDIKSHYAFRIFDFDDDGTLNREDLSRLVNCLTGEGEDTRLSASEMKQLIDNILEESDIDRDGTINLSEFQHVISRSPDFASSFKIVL

Structure (SMILES) | activity change, negative = inhibition
CC1(CO)CC(O)[C@]2(C(=O)O)CCC34CC3(C=CC3[C@]5(C)C(CC[C@]34C)C(C)(CO)[C@@H](O)[C@H](O)[C@@H]5O)C2C1 (some centres not stated) | 1.18% [at 57.7 µM] (inactive)
O=C(NC[C@H](O)CN1CCc2ccccc2C1)c1ccnc(NC2CCC2)c1 | 3.22% (inactive)
CN(c1ccc(NC(=O)Nc2ccccc2)cc1)S(=O)(=O)c1cnn(-c2ccc(F)cc2)c1 | -4.65% (inactive)
C=C1C(=O)O[C@@H]2C[C@H](C)C3=CC(=O)[C@H](O)[C@@]3(C)C[C@H]12 | -8.48% (inactive)
C[C@H]1CC[C@@]2(OC1)O[C@H]1CC3C4CC[C@H]5C[C@@H](O)CC[C@]5(C)C4=CC(=O)[C@]3(C)[C@H]1[C@@H]2C (some centres not stated) | 3.35% [at 57.7 µM] (inactive)
C[C@@H]1C[C@H]2O[C@@]3(O[C@@H]2C(C)(C)O)C(O)[C@@]2(C)C4CCC5C(C)(C)[C@@H](O[C@H]6OC[C@H](O)[C@@H](O)[C@@H]6O)CC[C@@]56C[C@@]46CC[C@]2(C)C13 (some centres not stated) | 0.962% [at 30.2 µM] (inactive)
CC1OC(=O)C[C@@H]2C(C(=O)O)=CO[C@@H](O[C@H]3O[C@H](CO)[C@@H](O)[C@H](O)[C@H]3O)[C@H]12 (some centres not stated) | -1.31% [at 57.7 µM] (inactive)
C/C=C/[C@@H]1C=C[C@@H]2C[C@H](C)CC[C@H]2[C@]1(C)/C(O)=C1/C(=O)[C@@H](CO)N(C)C1=O | 4.55% [at 57.7 µM] (inactive)
CC(=O)O[C@@]12CO[C@@H]1C[C@H](O)[C@@]1(C)C(=O)[C@H](O)C3=C(C)[C@@H](OC(=O)[C@H](O)[C@@H](NC(=O)OC(C)(C)C)c4ccccc4)C[C@@](O)([C@@H](OC(=O)c4ccccc4)C12)C3(C)C (some centres not stated) | -4.45% [at 57.7 µM] (inactive)
COc1ccc(NC(=O)c2ccc(-c3ccc(C(=N)N)cc3C)cc2)cc1N1CCN(C)CC1 | -0.995% (inactive)
C=C1CC[C@@H]2[C@](C)(CO)[C@H](O)CC[C@@]2(C)[C@@H]1C/C=C1/C(=O)OCC1OC(=O)/C(=C/CO)C(O)C[C@@H]1C(=C)CC[C@@H]2[C@](C)(CO)[C@H](O)CC[C@]21C (some centres not stated) | 2.76% [at 30.2 µM] (inactive)
CCCOc1ccc(S(=O)(=O)N2CCN(CCO)CC2)cc1-c1nc2c(CCC)cn(CC)c2c(=O)[nH]1 | 4.28% (inactive)
Cn1ncc(Cl)c1-c1cc(C(=O)N[C@H](CN)Cc2ccc(F)c(F)c2)oc1Cl | -5.92% (inactive)
CC(=O)O[C@H]1CC[C@]2(C)[C@H]3CC[C@]4(C)Oc5oc(C)cc(=O)c5C[C@H]4[C@]3(C)CC[C@H]2C1(C)C | 2.98% [at 57.7 µM] (inactive)
CC(=O)NC(C(=O)O[C@H]1CCC(C)(C)[C@@H]2CC=C3C(=O)OCC3(O)[C@@]12C)C(C)C (some centres not stated) | -2.4% [at 57.7 µM] (inactive)
CC(=O)OC1C(O)CC2(C)C(CCC3(C)C2CC=C2C4C5(CCC(CO[C@@H]6O[C@H](CO)[C@@H](O)[C@H](O)[C@H]6O)(OC5=O)C4(C)O)C(O)CC23C)C1(C)C (some centres not stated) | -1.88% [at 30.2 µM] (inactive)
COc1cc2nc(N3CCN(C(=O)COc4c(OC)cccc4C(C)C)CC3)nc(N)c2cc1OC | 6.68% (inactive)
COc1cc(F)c(F)c(Nc2ccc(I)cc2F)c1NS(=O)(=O)C1(CC(O)CO)CC1 (configuration not stated) | -0.662% (inactive)
COC(=O)Nc1cc(Nc2cc(NC3CC3)c3ncc(C#N)n3n2)c(Cl)c(N2CCN(C)CC2)c1 | -1.96% [at 57.7 µM] (inactive)
CC(=O)OC[C@]12[C@H](OC(C)=O)[C@H](OC(=O)c3ccccc3)[C@@H]3[C@@H](OC(C)=O)[C@]1(OC3(C)C)[C@H](C)C[C@H](OC(C)=O)[C@@H]2OC(=O)c1ccccc1 | 2.56% [at 30.2 µM] (inactive)
COC(=O)N1CC2(CC2)C[C@H](C(=O)NO)[C@H]1C(=O)N1CCN(c2ccccc2)CC1 | -0.996% (inactive)
CCc1c(Cl)c(O)c(Cl)c(O)c1C(=O)O[C@H]1[C@H](O)[C@H](OC)[C@H](OC/C2=C\C=C\C[C@H](O)/C(C)=C\[C@H](CC)[C@@H](O[C@@H]3OC(C)(C)[C@@H](OC(=O)C(C)C)[C@H](O)[C@@H]3O)/C(C)=C/C(C)=C/C[C@@H]([C@@H](C)O)OC2=O)O[C@@H]1C | -1.69% [at 57.7 µM] (inactive)
O=C(NO)c1ccc(CC(=O)N(CCO)c2ccccc2)cc1 | 3.05% (inactive)
O=C(O)c1cc(N(Cc2ccc(C3CCCCC3)cc2)C(=O)c2ccc(Oc3ccccc3)cc2)ccc1O | -2.04% (inactive)
Cc1cc(C(C)Nc2ccccc2C(=O)O)c2nc(N3CCOCC3)cc(=O)n2c1 (configuration not stated) | -4.27% (inactive)
O=C(Nc1ccccc1)N1CCN(c2nc(-c3ccccc3)ns2)CC1 | 1.87% (inactive)
COC1CC(O[C@H]2CC[C@]3(C)C4CC[C@]5(C)C(C6=CC(=O)OC6)=CCC56OC46CC[C@@H]3C2)OC(C)C1O[C@@H]1O[C@H](CO[C@@H]2O[C@H](CO)[C@@H](O)[C@H](O)[C@H]2O)[C@@H](O)[C@H](O)[C@H]1O (some centres not stated) | 0.96% [at 30.2 µM] (inactive)
